About 1,500 (0.45%) of roughly 330,000 compounds were called active. The sample holds actives, similar compounds and a random draw of the others, so the mix is not that of the screen. No stated cut-off is given here; in the data, active means inhibition above about 45% (passing the limit was not always enough); inconclusive means no clear call, values can overlap the other calls.

The values below come from PubChem BioAssay AID485273 (Sanford-Burnham Center for Chemical Genomics, 2010).

The assay deals with Ubiquitin-conjugating enzyme E2 N (Homo sapiens) (UniProt P61088). Put plainly: UBC13 polyubiquitin chain formation inhibitors, primary screen, biochemical, TR-FRET, uHTS (AID 485273). Conditions: at 20 µM, stronger effect = higher value. In general terms: TR-FRET usually uses a lanthanide donor and a delayed reading to cut background.
Chain of Ubiquitin-conjugating enzyme E2 N (Homo sapiens) (P61088 whole entry, looked up): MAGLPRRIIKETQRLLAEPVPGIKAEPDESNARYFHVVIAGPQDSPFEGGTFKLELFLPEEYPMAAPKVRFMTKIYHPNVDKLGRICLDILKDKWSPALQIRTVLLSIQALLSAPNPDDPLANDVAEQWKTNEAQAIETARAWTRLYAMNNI
For orientation: inhibition means the drop in the measured response relative to a control, in per cent. Turning to `Cc1cc(C)n(CC(O)COc2ccc(C(C)(C)C)cc2)n1` (centres undefined), the inhibition is -14.2% (inactive). Take `Cc1cc(C)n(CC(O)CN(c2ccccc2)S(=O)(=O)c2ccc3ccccc3c2)n1` (centres undefined): the inhibition is -8.5% (inactive).

Regarding `CCCCNC(=S)N/N=C1\CCCCc2ccccc21`, the inhibition was 0.6% (inactive). With `CCn1c(SCc2cc(=O)n3ccsc3n2)nc2ccccc21`, the inhibition is 3% (inactive). Consider `CCCN(C(=O)CSc1nnc(N)s1)c1c(N)n(Cc2ccccc2)c(=O)[nH]c1=O`, for which the inhibition is 0.1% (inactive). Consider `COC(=O)c1ccc(CSc2ccc3nnc(-c4ccccc4)n3n2)o1`, for which the inhibition was 14.2% (inactive).

As for `CC(=O)N1CCC(N(C(=O)Nc2ccc(Cl)cc2)C(C)C)CC1`, the inhibition was -2.5% (inactive). Regarding `Cc1cccc(-n2cnc(C(=O)Nc3cccnc3)c2)n1`, the inhibition is -3.6% (inactive).

Regarding `COc1ccc(C)cc1S(=O)(=O)N(CC(=O)Nc1cccc([N+](=O)[O-])c1)c1ccc(C)cc1`, the inhibition is -5.5% (inactive). Consider `COCCCNC(=O)CC1C[C@H](C(=O)N2CCCCC2)[C@@]2(CCc3ccccc3)c3[nH]c4ccccc4c3CCN2C1=O` (some centres undefined), for which the inhibition was 14% (inactive).

In the case of `CC1(C)CC(=O)C(C2=NC(C)(C)Cc3ccccc32)=C(O)C1`, the inhibition is -11% (inactive). With `COc1ccccc1-c1sc2ccccc2c1-c1ccc(C(C)=O)cc1`, the inhibition is 47.4% (active).

Consider `CN(C)/C=C/c1c(C#N)c(=O)ncn1Cc1ccccc1`, for which the inhibition was -4.7% (inactive).

For `Cc1cccc(-c2nc3ccc(C(=O)NCCN4CCN(C)CC4)cc3nc2-c2cccc(C)c2)c1`, the inhibition was 57.2% (active). `COc1ccccc1C(=O)Nc1ccc(Nc2ccccc2)cc1`: the inhibition was 7.8% (inactive). As for `CCOCCCNC(=O)C(=O)NCCCOCC`, the inhibition was -2.5% (inactive). As to `O=S(=O)(c1ccc(NC(=S)NN=C(C2CC2)C2CC2)cc1)N1CCOCC1`, the inhibition is 45.9% (active). `CCOC(=O)C1=C(c2ccccc2)O/C(=C(/C(=O)OC)C(F)(F)F)S1`: the inhibition is 46.8% (active). As to `O=S(=O)(c1ccccc1)N1CN(Cc2ccc(F)cc2)c2nc3ccccc3nc21`, the inhibition is -1.4% (inactive).
